The nature of experiment [1]: Primary qHTS for inhibitors of SARS-S pseudo-typed particle cell entry (AID 1479145). For activity change, negative = inhibition: % is set by controls: 0 for no effect and ±100 for the full control effect. Note: nearly all actives have a fitted effect of over 45% in size. To be noted: outcome: dose series up to 57.1 µM unless noted. For orientation: In qHTS, concentration-response curves come from the screen itself.
Experiment [2] is described as follows: Primary qHTS for Huh7 cytotoxicity: counterscreen for inhibitors of MERS-S pseudotyped particle cell entry (AID 1479147). The settings on record: outcome: dose series up to 57.1 µM unless noted.
Experiment [3] can be described thus: Primary qHTS for inhibitors of MERS-S pseudo-typed particle cell entry (AID 1479149). For activity change, negative = inhibition: % is set by controls: 0 for no effect and ±100 for the full control effect. Note: nearly all actives have a fitted effect of over 60% in size. To be noted: outcome: dose series up to 57.1 µM unless noted.
A short description of experiment [4]: Primary qHTS for Vero E6 cytotoxicity: counterscreen for inhibitors of SARS-S pseudo-typed particle cell entry (AID 1479150). To be noted: outcome: dose series up to 57.1 µM unless noted.
Experiment [5] is described as follows: Cytotoxicity counterscreen for inhibitors of SARS-CoV-2 cell entry (AID 1645845). Note: nearly all actives have a fitted effect of over 50% in size. To be noted: outcome: dose series up to 57.1 µM unless noted. The essentials: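 Counterscreen run in the same HEK293-ACE2 line as the pseudotyped-particle entry assay, without particles. Viability after 48 h at 37 C was read as ATP luminescence, scaled between cell-containing and cell-free wells.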

Experiment [6] in a line: Primary qHTS to identify inhibitors of SARS-CoV-2 cell entry (AID 1645846). Note: nearly all actives have a fitted effect of over 45% in size. The settings on record: SARS-CoV-2 pseudovirus cell entry assay, luminescence; activity change, negative = inhibition: at 57.1 µM (top of the series) unless noted. An outline of the steps: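 Luminescence readout (Bright-Glo luciferase) 48 h after pseudoparticle addition. HEK293-ACE2 cells, 1500/well; compound pre-incubation 1 h; Normalized to spike PP and bald PP.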

Inconclusive results are not listed. Activity calls are given as the source filed them. Calls come from the whole dose curve.

As for `O=C(O[C@H]1C[N+]2(CCCOc3ccccc3)CCC1CC2)C(O)(c1cccs1)c1cccs1`, the Potency result in experiment [1], in experiment [2], in experiment [3], in experiment [4] and in experiment [5] was “inactive” each time. The activity change, negative = inhibition in experiment [6] was -28.6%.
Consider `CC(=O)O[C@H]1CC[C@@]2(C)C(=CC[C@H]3[C@@H]4CC[C@H](C(C)=O)[C@@]4(C)CC[C@@H]32)C1`, for which the Potency result in experiment [1], in experiment [2], in experiment [3], in experiment [4] and in experiment [5] was “inactive” throughout. In experiment [6], the activity change, negative = inhibition was -16.3%.
Regarding `COc1cccc(N2CCN(C3=Nc4c(F)cccc4[C@H](CC(=O)O)N3c3cc(C(F)(F)F)ccc3OC)CC2)c1`, the Potency result in experiment [1], in experiment [2], in experiment [3], in experiment [4], in experiment [5] and in experiment [6] was “inactive” in each case.
On to `O=C[C@H](O)[C@@H](O)[C@H](O)[C@H](O)CO`, for which the Potency result in experiment [1], in experiment [2], in experiment [3], in experiment [4], in experiment [5] and in experiment [6] was “inactive” in each case.
`[2H]C([2H])([2H])C(O)(CCO[C@@H](C)[C@H]1CC[C@H]2/C(=C/C=C3\C[C@@H](O)C[C@H](O)C3=C)CCC[C@]12C)C([2H])([2H])[2H]`: the Potency entry in experiment [1], in experiment [2], in experiment [3], in experiment [4] and in experiment [5] was “inactive” throughout. In addition, the activity change, negative = inhibition in experiment [6] was -6.57%.
As to `Cn1c(=O)cc(N2CCC[C@@H](N)C2)n(Cc2cc(F)ccc2C#N)c1=O`, the Potency entry in experiment [1], in experiment [2], in experiment [3], in experiment [4] and in experiment [5] was “inactive” throughout. For the same compound, the activity change, negative = inhibition in experiment [6] was -23.7%.
Turning to `CO/N=C(/C(=O)N[C@@H]1C(=O)N2C(C(=O)O)=CCS[C@H]12)c1csc(N)n1`, the Potency result in experiment [1], in experiment [2], in experiment [3], in experiment [4] and in experiment [5] was “inactive” in each case. Further, the activity change, negative = inhibition in experiment [6] was -20.9%.
Consider `CO/N=C(\C(=O)N[C@@H]1C(=O)N2C(C(=O)O)=C(CSc3cnns3)CS[C@H]12)c1csc(N)n1`, for which the Potency result in experiment [1], in experiment [2], in experiment [3], in experiment [4] and in experiment [5] was “inactive” throughout. In addition, the activity change, negative = inhibition in experiment [6] is -7.92%.
Consider `Oc1c(Br)cc(Br)cc1CNC1CCC(O)CC1` (stereo not drawn), for which the Potency result in experiment [1], in experiment [2], in experiment [3], in experiment [4] and in experiment [5] was “inactive” each time. Further, the activity change, negative = inhibition in experiment [6] is -15.3%.
As for `CC12C=CC(=O)NC1CCC1C2CCC2(C)C(C(=O)Nc3cc(C(F)(F)F)ccc3C(F)(F)F)CCC12` (stereo not drawn), the Potency entry in experiment [1], in experiment [2], in experiment [3], in experiment [4] and in experiment [5] was “inactive” throughout. The activity change, negative = inhibition in experiment [6] is -8.68%.
For `CN1CC(O)c2cc(N=NC(N)=O)c(O)cc21` (stereo not drawn), the Potency result in experiment [1], in experiment [2], in experiment [3], in experiment [4] and in experiment [5] was “inactive” in each case. Moreover, in experiment [6], the activity change, negative = inhibition is -20%.
As for `CC(C)(C)NCC(O)CSc1nc(-c2ccc(C(N)=O)s2)cs1` (stereo not drawn), the Potency entry in experiment [1], in experiment [2], in experiment [3], in experiment [4] and in experiment [5] was “inactive” throughout. For the same compound, the activity change, negative = inhibition in experiment [6] was -22.9%.
Consider `COCC1=C(C(=O)O)N2C(=O)[C@@H](NC(=O)/C(=N\OC)c3csc(N)n3)[C@H]2SC1`, for which the Potency entry in experiment [1], in experiment [2], in experiment [3], in experiment [4] and in experiment [5] was “inactive” throughout. Moreover, the activity change, negative = inhibition in experiment [6] is -16.5%.
As to `CC(=O)OCC(=O)[C@@]1(O)[C@H](C)C[C@H]2[C@@H]3C[C@H](F)C4=CC(=O)C=C[C@]4(C)[C@@]3(F)[C@@H](O)C[C@@]21C`, the Potency entry in experiment [1], in experiment [2], in experiment [3], in experiment [4], in experiment [5] and in experiment [6] was “inactive” throughout.
Turning to `CCC(CC)[C@H](NC(C)=O)[C@@H]1[C@H](O)[C@@H](C(=O)O)C[C@H]1N=C(N)N`, the outcome in experiment [1] was “inactive [at 0.573 µM]”; in experiment [2], “inactive [at 0.573 µM]”; in experiment [3], “inactive [at 0.573 µM]”; in experiment [4] it was “inactive [at 0.573 µM]”; in experiment [5], “inactive [at 0.702 µM]”. Moreover, the activity change, negative = inhibition in experiment [6] was -12.4% [at 0.702 µM].
As to `CCOC(=O)[C@H](CS)NCCN[C@@H](CS)C(=O)OCC`, the Potency result in experiment [1], in experiment [2], in experiment [3], in experiment [4], in experiment [5] and in experiment [6] was “inactive” in each case.
With `NC(=O)CCC1NC(=O)C(Cc2ccccc2)NC(=O)C(Cc2ccc(O)cc2)NC(=O)CCSSCC(C(=O)N2CCCC2C(=O)NC(CCCN=C(N)N)C(=O)NCC(N)=O)NC(=O)C(CC(N)=O)NC1=O` (stereo not drawn), the Potency entry in experiment [1], in experiment [2], in experiment [3], in experiment [4] and in experiment [5] was “inactive” in each case. For the same compound, the activity change, negative = inhibition in experiment [6] is -25.4% [at 27.1 µM].
For `CC(C)(C)NCC(O)COc1ccccc1C#N` (stereo not drawn), the Potency entry in experiment [1], in experiment [2], in experiment [3], in experiment [4] and in experiment [5] was “inactive” throughout. The activity change, negative = inhibition in experiment [6] is -9.12%.
`C[C@@H]1C[C@H]2[C@@H]3CCC4=CC(=O)C=C[C@]4(C)[C@@]3(F)[C@@H](O)C[C@]2(C)[C@@]1(O)C(=O)COP(=O)(O)O`: the outcome is “inactive [at 11.4 µM]” in experiment [1]; “inactive [at 11.4 µM]” in experiment [2]; “inactive [at 11.4 µM]” in experiment [3]; “inactive [at 11.4 µM]” in experiment [4]; “inactive [at 11.3 µM]” in experiment [5]; “inactive [at 11.3 µM]” in experiment [6].
Regarding `CCCCCCCCCC(=O)OCCN1CCN(CC/C=C2/c3ccccc3Sc3ccc(Cl)cc32)CC1`, the Potency result in experiment [1], in experiment [2], in experiment [3], in experiment [4] and in experiment [5] was “inactive” throughout. The activity change, negative = inhibition in experiment [6] was -15%.
For `CCCCCCCCCCCC(=O)OCN1C(=O)CCc2ccc(OCCCCN3CCN(c4cccc(Cl)c4Cl)CC3)cc21`, the Potency entry in experiment [1], in experiment [2], in experiment [3], in experiment [4] and in experiment [5] was “inactive” each time. Moreover, the activity change, negative = inhibition in experiment [6] is -17.3% [at 19 µM].
On to `O=C(O)[C@@H]1CCCN1`, for which the Potency result in experiment [1], in experiment [2], in experiment [3], in experiment [4], in experiment [5] and in experiment [6] was “inactive” each time.
With `CC(Oc1ccccc1)C(=O)N[C@@H]1C(=O)N2[C@@H]1SC(C)(C)[C@@H]2C(=O)O` (stereo partly drawn), the Potency entry in experiment [1], in experiment [2], in experiment [3], in experiment [4] and in experiment [5] was “inactive” throughout. Besides, the activity change, negative = inhibition in experiment [6] is -18.1%.

The values are drawn from PubChem BioAssay (NCATS).
